# Assay results taken from PubChem BioAssay (NCI).
# “And” between values parts separate entries of the source, which are not always exact repeats. Equal entries are not always repeated. Compounds without any hit were thinned out: in the full panel of roughly 83,000, 20% have a hit.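 Interpretation: 100, growth as untreated; towards 0, rising growth inhibition; 0, no net growth; 0 to -100, cell death. Compounds scoring below 10 were considered active.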 The source made the active and inactive calls.
# Tested on: SNB-75 CNS
# Experiment: NCI-60 one-dose screen, 48 h (100 = growth as untreated, 0 = no growth, -100 = all killed)
# Conditions: 10 µM unless noted
# Method: Growth inhibition of the SNB-75 human tumor cell line is measured as a screen for anti-cancer activity. Cells are grown in 96 well plates and exposed to the test compound for 48 hours. Compounds are tested at a single concentration, which is 10^-5 M for most compounds. The reported endpoint is percent growth (GI% or GIPRCNT), where numbers from 0 - 100% represent growth inhibition, and numbers from -100% - 0 represent cell death. For example, a value of 40 represents 60% growth inhibition. A value of 0 means no net growth occurred over the course of the experiment. A value of -40 indicates 40% of cells at the beginning of the experiment died by the end of the experiment. A value of -100 means all cells are dead at the end of the experiment.
# NCI-60 Human Tumor Cell Lines Screen was performed using the standard one-dose NCI protocol, which is described in more detail at https://dtp.cancer.gov/discovery_development/nci-60/default.htm.
# Compounds with GIPRCNT values below 10 were considered active. Activity score was based on GIPRCNT using the following formula: […]
# Score is 0 for GIPRCNT values of 100 or above, 50 for GIPRCNT values of 0, and 100 for GIPRCNT values of -100.
row,Structure (SMILES),growth
1,CCc1cc(O)ccc1Nc1cc(-c2ccc(-n3cccn3)cc2)[nH]n1,117% (inactive)
2,Cc1ccc(NC(=O)Nc2nc3ccc([N+](=O)[O-])cc3s2)cc1,1.44% (active)
3,COC(=O)[C@@H](Cc1c[nH]c2ccccc12)NC(=O)CCCCOc1cc(O)c2c(=O)cc(-c3ccccc3)oc2c1,72.3% (inactive)
4,O=C(CCCCCCN1CC(=O)N2[C@@H](C3CC3)c3[nH]c4ccccc4c3C[C@H]2C1=O)NO,58.7% (inactive)
5,O=C(CCCCCCN1CC(=O)N2[C@@H](c3cccs3)c3[nH]c4ccccc4c3C[C@H]2C1=O)NO,73% (inactive)
6,C#C[C@]1(O)CC[C@H]2[C@@H]3CC=C4c5sc(Nc6cccc(F)c6)nc5CC[C@]4(C)[C@H]3CC[C@@]21C,24.1% (inactive)
7,CC[C@H](CC[C@@H](C)[C@H]1CC[C@H]2[C@@H]3CC(=O)C4=CC(=O)/C(=C/c5ccc([N+](=O)[O-])cc5)C[C@]4(C)[C@H]3CC[C@]12C)C(C)C,96.1% (inactive)
8,O=C(Nc1ccccc1)Nc1nc2ccc([N+](=O)[O-])cc2[nH]1,84.9% (inactive)
9,O=C(CCCCCCNC(=O)C(O)(O)C(F)(F)F)Nc1ccc(Cl)cc1,42.5% (inactive)
10,Cc1ccc(S(=O)(=O)NCCCNc2nc(Nc3ccc(N4CCN(C)CC4)cc3)nc3ccsc23)cc1,88.5% (inactive)
11,CN1CCN(CCCCCC(=O)Nc2nc(-c3cccc(NS(=O)(=O)c4cccc5c(N(C)C)cccc45)c3)cs2)CC1,76.7% (inactive)
12,NCCNC(=O)c1cccc(COc2ccccc2NC(=O)c2cc(Br)c(Br)[nH]2)c1,94.1% (inactive)
13,COc1cc(-c2nc(-c3ccccc3)[nH]c2-c2ccnc(NCCCNS(=O)(=O)c3ccc(C(F)(F)F)cc3)n2)ccc1Cl,58.6% (inactive) and 67.5% (inactive)
14,CC(=O)Nc1cc(N2CCOCC2)c2nc(NC(=O)c3[nH]c(C)c(Cl)c3Cl)sc2c1,17.3% (inactive)
15,Cc1ccccc1Nc1nc(SC(C)C)nc(-c2ccccc2)c1C#N,101% (inactive)
16,Cc1ccc(NC(=O)/C=C/c2ccc(OCCCOc3ccc4c(C)cc(=O)oc4c3)cc2)cc1,-6.2% (active)
17,O=C(COc1ccc(/C=C2\C(=O)Nc3ccc(F)cc32)cc1)Nc1ccccc1,94.7% (inactive)
18,N#C/C(=C\c1ccc(-c2ccc(Cl)cc2)o1)C(=O)Nc1ncc(Cc2ccc(Br)cc2)s1,-18.1% (active)
19,Cn1c2nc3ccccc3c-2cc2ccccc21,82.3% (inactive)
20,CCN(CC)CCOc1ccc(C(=C(c2ccccc2)C2CCCC2)c2ccc(OCCN(CC)CC)cc2)cc1,10.3% (inactive)

row,Structure (SMILES),growth
1,Cc1c(C(=O)/C=C/c2ccc(Cl)cc2)nnn1-c1ccc2oc(=O)ccc2c1,104% (inactive)
2,Cn1cc(-c2cc3ncnc(Nc4ccc(NC(=O)Nc5cc(C(C)(C)C)on5)cc4)c3s2)cn1,6.15% (active)
3,CC1=C(C)C(=O)C(Nc2cccc(C(=O)OC(C)(C)C)c2)=C(Cl)C1=O,58.4% (inactive)
4,Cc1ccccc1NC(=O)Nc1nc2ccc([N+](=O)[O-])cc2s1,6.72% (active)
5,COc1cc(C(=O)c2cc(C(C)=O)c3ccc(C)cn23)cc(OC)c1OC,6.02% (active)
6,C=C(C=O)[C@@H]1CC[C@]2(C(=O)O)CC[C@]3(C)C(CC[C@@H]4[C@@](C)(CCC#N)[C@H](C(=C)C=O)CC[C@]43C)[C@@H]12 (stereo not given in full),59% (inactive)
7,Oc1ccc(-c2nc3ccc(/C(=N\N=C\c4ccc(Cl)cc4)c4ccccc4)cc3[nH]2)cc1,93.4% (inactive)
8,Brc1ccc(-c2cc(-c3ccc4c(c3)OCCO4)n[nH]2)s1,7.95% (active)
9,CC(=O)N1N=C(c2cc3ccccc3oc2=O)CC1c1cn(-c2ccccc2)nc1-c1ccc(C)cc1 (stereo not given),90.7% (inactive)
10,C/C=C/CC(C)C(O)[C@H](NC(=O)[C@@H]1CCCN1C(=O)[C@](C)(CC)NC(=O)CCCCCCCCC)C(=O)N[C@@](C)(CC)C(=O)N[C@@H](CCC(N)=O)C(=O)N[C@H](CCC(N)=O)C(=O)NC(C)(C)C(=O)NC(C)(C)C(=O)N[C@@H](CCC(N)=O)C(=O)N[C@H](CC(C)C)C(=O)N[C@H](CO)CC(C)C (stereo not given in full),13.1% (inactive) and -93.4% (active)
11,CNC(=O)c1cc(Oc2ccc3c(c2)sc2nc(-c4ccc(N(C)C)cc4)cn23)ccn1,17.8% (inactive)
12,O=C(CSc1nnc(-c2cccs2)n1-c1ccccc1)Nc1ccccc1,-0.436% (active)
13,COc1ccc(/C=N/N=C(/c2ccccc2)c2ccc3nc(-c4ccc(Cl)cc4)[nH]c3c2)cc1,106% (inactive)
14,CCn1c2ccc(/C=N/N(C)S(=O)(=O)CCN(C)C)cc2c2cc(/C=N/N(C)S(=O)(=O)CCN(C)C)ccc21,87.1% (inactive)
15,COc1ccc(C(=NNS(=O)(=O)c2ccc(C)cc2)c2ccccc2)cc1OC,90.4% (inactive)
16,CCCCSC1=C(Cl)CN(c2ccc(Cl)cc2)C1=O,104% (inactive)
17,O=C1/C(=C/C=C/c2ccco2)SC(=S)N1Cc1ccccc1,84.7% (inactive)
18,COC(=O)CNC(=O)c1cccc(-c2cc(=O)c3c(OC)c(OC)c(OC)cc3o2)c1,99.5% (inactive)
19,CC1=C(C)C(=O)C(Nc2cccc(C(=O)OC(C)(C)C)c2)=CC1=O,71% (inactive)
20,CCc1nnc(NC(=O)c2cc(-c3ccc(Cl)cc3Cl)oc2C)s1,94% (inactive)
